# Hit rate of the full screen: of about 1,100 compounds, about 390 (35%) were called active. Inconclusive results (about 30%) are left out. The list shows a part of the results. Unmarked numbers belong to inactive results. The call rests on the fitted dose curve; in most records, active means well fitted inhibition curve with a large enough effect; inconclusive means small, poorly fitted or top-dose-only effect; inactive means flat fitted curve, though single readings scatter.
# Molecular target: Luciferin 4-monooxygenase (Photinus pyralis) (UniProt P08659)
# Assay: qHTS of Nrf2 Activators: Hit Validation in Secondary FLuc Assay; further: nearly all actives have a fitted effect of over 65% in size
# Details: firefly luciferase inhibition counter-screen, luminescence; series mostly up to 57.5 µM; activity, negative = inhibition: at the top concentration
# In short: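 Purified firefly luciferase is tested for inhibition by compounds in the presence of its substrates, ATP and D-luciferin, each at Km. Inhibition marks likely false positives arising from reporter-enzyme stabilization.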
# On the % scale 0 is the no-effect control and ±100 the full control effect; potency means the concentration at half of the fitted maximal effect.
SMILES,"activity, negative = inhibition [%]",Potency
COC(=O)c1sccc1NC(=O)c1ccc(OC)c(OC)c1,1.53,
Cc1sc2ncnc(Sc3nnnn3-c3ccccc3)c2c1C,-19.4,
Brc1cc(Cc2nnc(-c3ccccc3)o2)c(Br)s1,-2.05,
COc1ccc(O)c(-c2cc(-c3ccccc3Cl)[nH]n2)c1,,6.01 µM (active)
COc1ccccc1NC(=O)c1ncn(-c2ccccc2)n1,,10.7 µM (active)
COC(=O)c1ccccc1NC(=O)COCc1cc(-c2cccs2)on1,-17.5,
COC(=O)c1sccc1NC(=O)c1cccc(F)c1,5.88,
CC(C)(C)SCCNC(=O)/C=C/c1cccc([N+](=O)[O-])c1,-23.6,
O=C(Nc1nnc(-c2cccs2)s1)C1CC1,-26.1,
[O-][n+]1onc2c3cc(-c4ccccc4)nnc3ccc21,-23.4,
CC1(C)C2C/C(=N\O)C(C)(/[N+]([O-])=C/c3cccc([N+](=O)[O-])c3)CC21 (configuration not stated),2.48,
CC(=O)c1nn(-c2ccccc2)cc1C(=O)c1cccc(Br)c1,-11,
Oc1ccc(CNc2ccccc2O)cc1,,12 µM (active)
Fc1cccc(Nc2cc(-n3cccn3)ncn2)c1,,10.7 µM (active)
Cc1nc2sc(C(=O)c3ccccc3)c(N)c2c2c1CCCC2,,1.9 µM (active)
Cc1ccc(NC(=O)CC2S/C(=N/N=C/c3ccco3)NC2=O)cc1Cl (configuration not stated),-8.08,
Oc1ccc2ccccc2c1/C=C/c1ccc2c(Br)cc(Br)c(O)c2n1,,10.7 µM (active)
CC(=O)Nc1nc2cccc([N+](=O)[O-])c2s1,-5.67,
O=C1S/C(=C\C=C\c2ccco2)C(=O)N1c1ccccc1,,6.75 µM (active)
O=C(Nc1nc(-c2ccncc2)cs1)c1ccco1,,12 µM (active)
COc1cccc(C(=O)Oc2ccccc2/C=C\C(=O)c2cc3ccccc3o2)c1,,1.51 µM (active)
O=C1/C(=C/c2ccccc2)CCc2ccc(Cl)nc21,,10.7 µM (active)
COC(=O)c1sccc1NC(=O)c1cc(C)on1,6.05,

SMILES,"activity, negative = inhibition [%]",Potency
C=C(C)CNC(=S)N/N=C(\C)c1ccc(Cl)s1,-4.5,
c1coc(-c2ccnc3nc(-n4cccc4)nn23)c1,-29.9,
COn1c(-c2ccccc2)nc2c1CCc1c-2no[n+]1[O-],0.412,
CC1(C)CC[C@]2(C(=O)n3ccnc3)CC[C@]3(C)[C@H](C(=O)C=C4[C@@]5(C)C=C(C#N)C(=O)C(C)(C)[C@@H]5CC[C@]43C)[C@@H]2C1,,0.478 µM (active)
Cc1nn2c(-c3ccco3)nnc2c2ccccc12,,16.9 µM (active)
CN(N=Cc1ccccc1O)c1ccc2ccccc2n1,,0.849 µM (active)
Cc1ccc2ccc(C3C(=O)c4ccccc4C3=O)nc2c1,,0.269 µM (active)
Cn1c(=O)c2nc(NCc3ccccc3)sc2n(C)c1=O,5.85,
O=C(NCCc1c[nH]c2ccccc12)c1ccc([N+](=O)[O-])o1,-26.1,
O=C(Nc1cc2nn(-c3ccccc3)nc2cc1Cl)c1ccco1,,0.849 µM (active)
O=C(NC(=S)Nc1cnc2ccccc2c1)c1ccccc1,,3.38 µM (active)
COc1cccc(C2=CC(c3cccs3)n3nnnc3N2)c1 (configuration not stated),-29.4,
CCn1c(=O)c([N+](=O)[O-])c(NCc2ccco2)c2ccccc21,5.01,
CC(=O)Oc1c(-c2ccco2)oc2ccccc2c1=O,-8.33,
Clc1cc(Cl)cc(Nc2ncnc(-n3cccc3)n2)c1,-29,
COC(=O)c1ccccc1NC(=O)c1cc(-c2ccco2)on1,-22.9,
Clc1ccccc1NN=Cc1ccccn1,,2.13 µM (active)
COc1cccc(NC(=O)c2nc(SC)ncc2Cl)c1,-0.657,
O=C(/C=C/c1ccco1)Nc1cccc2cccnc12,,4.78 µM (active)
O=C(C=Cc1ccco1)c1ccc2ccccc2c1,,0.239 µM (active)
O=C(NC(=S)Nc1ccccc1O)c1ccccc1Cl,,8.49 µM (active)
COC(=O)C1=C(C)N(c2ccc(Br)cc2)C(=O)/C1=C\c1ccco1,-25.3,
Cc1ccc(O)c(NC(=O)c2cccc(NC(=O)c3ccco3)c2)c1,,12 µM (active)

SMILES,"activity, negative = inhibition [%]",Potency
O=[N+]([O-])c1ccccc1S(=O)c1ccccc1[N+](=O)[O-],5.65,
Cc1ccc(C)c(NC(=S)c2nc3ccccc3s2)c1,,10.7 µM (active)
COc1cc(C=C(c2nc3ccccc3s2)c2nc3ccccc3s2)ccc1O,,12 µM (active)
COC1=C(C)C(O)=C(C(=O)/C=C/c2ccccc2)C(=O)C1(C)C,-7.39,
CCOc1ncccc1C(=O)NNC(=O)c1ccc(NS(=O)(=O)c2cccs2)cc1,-0.928,
Brc1cc2c(cc1/C=N/Nc1nc3ccccc3s1)OCO2,,2.69 µM (active)
O=[N+]([O-])c1ccccc1C=CC=NN=Cc1ccccc1O,,0.953 µM (active)
O=C1C=C(C#Cc2ccccc2)C[C@@H](c2ccc(F)cc2)C1,-5.22,
COc1ccc(NC(=O)c2cc(-c3cccs3)on2)c(OC)c1,-23.9,
c1ccc(-c2ccc3c(c2)NC(C2Nc4cc(-c5ccccc5)ccc4O2)O3)cc1 (configuration not stated),1.75,
O=C(Nc1ccc(F)cc1)c1cc2ccccc2o1,,0.953 µM (active)
Cc1ccc(-c2nc(C=Nc3ccc(O)cc3)c(O)o2)cc1,,2.69 µM (active)
CCn1c(NC(=O)c2ccccc2)nc2ccccc21,,9.53 µM (active)
O=[N+]([O-])c1ccc(/C=[N+](\[O-])[C@@H]2CCCC[C@@H]2/[N+]([O-])=C/c2ccc([N+](=O)[O-])o2)o1,-26,
c1ccc(-c2noc(-c3cccc4ccccc34)n2)cc1,,0.953 µM (active)
Cc1nn2c(-c3ccccc3)nnc2c2ccccc12,,10.7 µM (active)
N#Cc1c(NC(=O)c2ccc([N+](=O)[O-])o2)sc2c1CCC2,,1.69 µM (active)
c1ccc(N=NC2=NN(c3ccccc3)CS2)cc1,,2.13 µM (active)
COc1cc(OCc2ccccc2)c(C(=O)/C=C/c2ccc3c(c2)OCO3)c(OC)c1OC,2.26,
Cc1cc(C)c(C#N)c(OCC(=O)c2ccc(Br)cc2)n1,-2.59,
CCn1c(NC(=O)c2cccs2)nc2ccccc21,,12 µM (active)
CCOC(=O)Cc1csc(NC(=O)/C=C/c2ccco2)n1,,4.26 µM (active)
Cc1cc(C)c2c(NC(=S)NC(=O)c3ccccc3)nn(C)c2n1,0.252,

SMILES,"activity, negative = inhibition [%]",Potency
O=C(NCc1ccco1)c1cc(=O)c2ccccc2o1,0.0894,
O=C1/C(=C/c2ccccc2O)SC(=S)N1Cc1cccnc1,,16.9 µM (active)
Nc1c(C(=O)Nc2ccccc2Br)sc2nc(-c3cccs3)ccc12,,8.49 µM (active)
COc1ccc2c(c1)Cc1c-2cc(Br)c(N)c1Br,-19.8,
Cc1ccc(Cn2c(/C=C/c3ccco3)nc3ccccc32)cc1,,6.01 µM (active)
N=c1n(CCN2CCOCC2)c2ccccc2n1CC(=O)c1cccc([N+](=O)[O-])c1,4.81,
COC(=O)c1ccsc1NC(=O)CSc1nnnn1Cc1ccccc1,-14.3,
Cc1csc(NC(=S)NC(=O)c2ccccc2)n1,,2.13 µM (active)
O=C(CN1CC(=O)Oc2ccccc21)OCC(=O)c1ccc(F)cc1,-0.826,
CCNc1nc(NCC)nc(N(C)/N=C/c2ccco2)n1,0.966,
O=C(NC(=S)Nc1ccc(Br)cn1)c1cccs1,,0.19 µM (active)
CCCNC(=O)c1ccc(S(=O)(=O)c2ccc(OC)cc2)c([N+](=O)[O-])c1,-1.58,
O=[N+]([O-])c1ccc(Cl)c(/C=N/n2c(-c3ccncc3)n[nH]c2=S)c1,,1.9 µM (active)
COc1ccc(S(=O)(=O)NCCc2csc3nc(-c4ccc(Cl)cc4)nn23)cc1C,-6.04,
CC(C)Cc1cc(-c2ccco2)c(C#N)c(N)n1,-13.5,
Clc1ccc(/C=N/Nc2nnc(Cl)c3ccccc23)cc1,,0.338 µM (active)
O=c1cc(-c2cccc(Br)c2)oc2cccc(O)c12,-4.58,
O=C(Nc1cccn2ncnc12)c1cccc(C(F)(F)F)c1,-23.6,
O=C(Nc1ccccc1F)c1cc(-c2ccco2)nc2ccccc12,,10.7 µM (active)
CSc1nc2sc3c(c2c(=O)n1C)CCC(C)C3 (configuration not stated),,6.01 µM (active)
COc1ccc(Br)cc1/C=N/Nc1ccccn1,-22.8,
CN1CCN(C(=O)CCN2C(=O)/C(=C/c3cccc(Br)c3)SC2=S)CC1,-25.4,
CCc1nn2c(-c3ccco3)ccnc2c1-c1ccccc1,6.51,

SMILES,"activity, negative = inhibition [%]",Potency
Clc1cc(-c2ccccc2)nc(-c2ccccc2)n1,1.58,
O=C(CC(=O)Nc1ccccc1[N+](=O)[O-])Nc1ccccc1[N+](=O)[O-],0.965,
COc1ccc(Cl)cc1C(=O)O/N=C(\N)c1ccc(Cl)cc1,,9.53 µM (active)
O=C1N/C(=N\N=C\c2ccco2)SC1Cc1ccccc1[N+](=O)[O-] (configuration not stated),-29.9,
CCn1nc(C)c(Br)c1-c1nc(-c2cccc(C)c2)no1,-25.7,
c1cncc(-c2noc(-c3cccc4ccccc34)n2)c1,,2.39 µM (active)
Cc1ccc(S(=O)(=O)C=CS(=O)(=O)c2ccc(C)cc2)cc1,,0.379 µM (active)
Cc1csc2c(=O)sc(NC(=O)c3ccc(F)cc3Cl)nc12,0.172,
Oc1ccccc1C=NN=C1c2ccccc2-c2ccccc21,,4.26 µM (active)
Cc1ccc([N+](=O)[O-])cc1NC(=S)NC(=O)c1ccco1,1.78,
O=c1cc(-c2ccccc2Cl)oc2c(Br)ccc(O)c12,,2.39 µM (active)
S=c1[nH]nc(-c2ccc(Cl)cc2)n1/N=C/C=C/c1ccco1,,10.7 µM (active)
Oc1ccccc1-c1csc(-c2ccccc2)n1,,1.69 µM (active)
CN1C2CCC1/C(=C\c1ccc(F)cc1)C(=O)/C2=C/c1ccc(F)cc1,2.61,
CC(C)OC(=O)c1cn(-c2ccccc2)nc1-c1ccco1,,6.75 µM (active)
Clc1ccc(Br)cc1-c1nc(-c2ccncc2)no1,,8.49 µM (active)
N#C/C(=C(/O)c1ccco1)c1nc2ccccc2[nH]1,,3.79 µM (active)
O=[N+]([O-])c1cnc(Nc2ccc(Cl)cn2)c([N+](=O)[O-])c1,1.13,
CCCn1nc([N+](=O)[O-])c(C(C#N)c2nc3ccccc3s2)c(Cl)c1=O (configuration not stated),,12 µM (active)
O=C(N/N=C/c1ccc(Br)s1)c1cccs1,,6.75 µM (active)
